# In all, about 340,000 compounds went through this assay and about 12,000 (3.5%) were called active. Entries that show only a call come without a potency. About 18% were inconclusive and are not listed. The full list was thinned out, with actives kept by preference. Unmarked numbers belong to inactive results. Calls follow the shape of the dose curve; as a rule, active = well fitted inhibition curve with a large enough effect; inconclusive = small, poorly fitted or top-dose-only effect, or another doubt; inactive = no such curve, though single readings can be large or run the other way.
# Assay: qHTS Assay for Inhibitors of Hepatitis C Virus (HCV)
# Settings: Huh7.5.1 HCVcc-Cre infection, luciferase reporter, 44 h; series mostly up to 41.8 µM
# Description: Hepatitis C virus (HCV) infects about 200 million people in the world. Many infected people progress to chronic liver disease including cirrhosis with a risk of developing liver cancer. To date, there is no effective vaccine for hepatitis C. Current therapy based on interferon is only effective in about half of the patients and is associated with significant adverse effects. The fraction of people with HCV who can complete a successful treatment is estimated to be no more than 10 percent. Recent development of direct-acting antivirals against HCV, such as protease and polymerase inhibitors, is promising but still requires combination with peginterferon and ribavirin for maximal efficacy. In addition, these agents are associated with high rate of resistance and many have significant side effects. Due to the lack of a culture system for infectious HCV, the search for new HCV drugs has been greatly hampered. […] High-throughput screening (HTS) with an infectious HCV system would cover the complete spectrum of potentially druggable targets in all stages of HCV lifecycle, and would have more biological relevance than other cell-based assays. Moreover, targeting several key processes in the viral life cycle may not only increase antiviral efficacy; more importantly, it may also reduce the capacity of the virus to develop resistance to the compound. The goal of this project is to identify novel HCV inhibitors as new therapies for hepatitis C, using a highly sensitive and specific assay platform which is based on a HCV infectious cell culture system established in the laboratory and adapted for high-throughput HCV drug screen. NIH Chemical Genomics Center [NCGC] NIH Molecular Libraries Probe Centers Network [MLPCN] MLPCN Grant: MH095511 Assay Submitter (PI): Jake Liang, NIDDK
# The assay will start with plating 1,000 cells/well in 3 µL volume and culture for 4 h. Then 23 nL of compounds from the library collection will be added to each well, followed by adding 2.5 µL of HCVcc-Cre virus (~ 0.5 moi) and further cultured for 44 h before the luciferase assay. A volume of 4.5 µL luciferase substrates will be added to each well and the plates will be incubated at room temperature for 15 min. and then read for 15 sec. for the luciferase activity
Compound,Potency,"activity change, negative = inhibition"
COc1ccc(CCNC(=O)COc2cc(C)cc3oc(=O)c(C)c(C)c23)cc1OC,inactive,
CCCCCCSc1ccc([C@@H]2[C@H]3C(=O)N(CC)C(=O)[C@H]3[C@]3(C(=O)OC)CCCCN23)cc1,inactive,
Cc1ccc(C)c(-c2nnc(NC(=O)CS(=O)(=O)c3ccccc3)o2)c1,inactive,
CCN(C(=O)CSc1nnnn1-c1ccc(OC)cc1)C1CCS(=O)(=O)C1 (stereo not drawn),inactive,
Cc1cc2oc(=O)cc(CN3CCN(Cc4ccccc4)CC3)c2cc1C,inactive,
CC(C)(C)C(=O)CSc1ccc(S(=O)(=O)N2CCCC2)cn1,inactive,
CCN1CCN(CCCCOc2ccccc2F)CC1,inactive,
Cc1ccc(-c2csc(NC(=O)C3=COCCO3)n2)cc1C,7.94 µM (active),
CC1CCN(c2nc3c(c(=O)[nH]c(=O)n3C)n2CCCc2ccccc2)CC1,inactive,
CCN1C(=O)[C@@H]2[C@@H](c3ccc(-c4cccc(Cl)c4)cc3)N3CCC[C@@]3(C(=O)OC)[C@@H]2C1=O,inactive,
COc1ccc(C(C(=O)NC2CCCCC2)N(C(=O)c2snc(C(N)=O)c2N)c2ccccc2OC)cc1 (stereo not drawn),inactive,
O=C(COc1ccc([N+](=O)[O-])cc1Cl)Nc1ccc2[nH]c(=O)[nH]c2c1,inactive,
CSc1ncccc1C(=O)Nc1ccc2c(c1)OCO2,inactive,
Cc1ccc(OCC(=O)Oc2ccccc2[N+](=O)[O-])cc1,inactive,
CCOc1ccc(NC(=O)CN(C)C(=O)Cc2sc(C)nc2-c2ccc(F)cc2)cc1OCC,inactive,
O=c1ccc2c(-c3ccccc3S(=O)(=O)O)c3ccc(O)c(O)c3oc-2c1O,inactive,
Clc1nc(NC2CCCC2)nc(N2CCOCC2)n1,14.1 µM (active),
Cc1cc(C)n2nc(C(=O)OCC(=O)N(C)CC(=O)Nc3ccc(F)cc3)nc2n1,inactive,
Cc1ccc(-c2nc3c(cnn3-c3ccccc3)c(=O)o2)cc1,inactive,
CC(=O)c1cccc(CN2CCC(CO)(Cc3ccccc3)CC2)c1,inactive,
COc1cc(C(=O)NC2CCN(C)CC2)ccc1Nc1ncc2c(n1)N(C1CCC(O)CC1)CCC(=O)N2C (stereo not drawn),inactive,
O=C(c1cn(-c2ccccc2)nc1-c1cccnc1)N1CCN(S(=O)(=O)c2ccccc2F)CC1,inactive,
CCc1ccc(C(=O)NNC(=O)C2CCN(c3ncnc4sc(C)c(C)c34)CC2)cc1,12.6 µM (active),
Cc1ccc(S(=O)(=O)n2oc(=O)c(C3CCCCC3)c2N)cc1,inactive,
Nn1c(SCC(=O)Nc2nccs2)nnc1-c1ccco1,inactive,

Compound,Potency,"activity change, negative = inhibition"
CC1(C)C/C(=N/Nc2ccc([N+](=O)[O-])cc2[N+](=O)[O-])C(C)(C)O1,inactive,
Cc1ccc(NS(=O)(=O)c2ccc(C(=O)NCCCN3CCOCC3)cc2)cc1,inactive,
CCOc1cc2[nH]c(=S)n(Cc3ccc(C(=O)N4CCN(C)CC4)cc3)c(=O)c2cc1OCC,12.6 µM (active),
COc1ccc(OCC(O)CNCCNc2nccc(C(F)(F)F)n2)cc1 (stereo not drawn),inactive,
COc1cc(/C=C/C(=O)OCC(=O)N2CCOCC2)ccc1OCC#N,inactive,
NC(=O)NC(=O)C(OC(=O)CCNS(=O)(=O)c1ccccc1)c1ccccc1 (stereo not drawn),inactive,
CCOc1cc(C(=O)Nc2ccc(S(=O)(=O)Nc3cnc4ccccc4n3)cc2)cc(OCC)c1OCC,inactive,
COc1cccc(NC(=O)C2CCCN2C(=O)OCc2ccccc2)c1 (stereo not drawn),inactive,
CCn1nc(C(=O)NNC(=O)C2CSC3(C)CCC(=O)N23)c2ccccc2c1=O (stereo not drawn),inactive,
Cc1ccc(Cl)c(OCC(=O)N(C)CC(=O)Nc2ccc(N3CCOCC3)cc2)c1,inactive,
O=C(NC(=S)Nc1ccc(S(=O)(=O)N2CCOCC2)cc1)c1ccccc1[N+](=O)[O-],inactive,
Cc1cn(COC/C=C/c2ccccc2)c(=O)[nH]c1=O,inactive,
COC(=O)c1sc(NC(=O)c2csc3c2CCCC3)nc1C,11.2 µM (active),
COc1ccc(S(=O)(=O)N2CCCC2CNC(=O)C(=O)NC2CC2)cc1 (stereo not drawn),inactive,
Cc1ccccc1OCC(=O)Nc1ccc(N2CCN(C(=O)C(C)C)CC2)c(Cl)c1,31.6 µM (active),
Cc1cc(C(=O)OCC(=O)Nc2c(F)cccc2F)c(C)n1C1CC1,inactive,
Cn1c(=O)c(Sc2ccc(Cl)cc2)c(O)c2ccccc21,inactive,
c1c2c(cc3sc(N4CCCCC4)nc13)OCCO2,inactive,
CC[C@@H]1CCCCc2ccccc2[C@@H](C(=O)C[C@H](O)CC(C)=O)OC1=O,inactive,
CC(=O)c1ccc(NC(=O)c2sc3nc4n(c(=O)c3c2C)CCCCC4)cc1,11.2 µM (active),
COc1ccc(S(=O)(=O)N2C[C@H]3CON(C)[C@H]3C[C@H]2c2cccc(Br)c2)cc1,,28% [at 8.37 µM]
O=C(CN1C(=O)c2ccc([N+](=O)[O-])cc2C1=O)Nc1nnc(C2CC2)s1,inactive,
N#Cc1cccc(NC(=O)COC(=O)c2ccccc2C(=O)c2ccc(Cl)c([N+](=O)[O-])c2)c1,10 µM (active),
CN(C(=O)COC(=O)Cc1ccccc1[N+](=O)[O-])C1CCS(=O)(=O)C1 (stereo not drawn),inactive,
COc1ccc([C@H]2CC(=O)C=C(/C=C/c3ccccc3)C2)cc1,inactive,

Compound,Potency,"activity change, negative = inhibition"
Cc1cc(C(=O)N/N=C/c2cc([N+](=O)[O-])cc(C)c2O)n[nH]1,inactive,
Cc1cccc(N2CC(C(=O)Nc3ccccc3N3CCCC3)CC2=O)c1C (stereo not drawn),inactive,
CCn1c(COc2ccc(OC)cc2)nnc1SCC(=O)Nc1cc(OC)ccc1OC,1.26 µM (active),
CN(C)CCCCCN(C)Cc1cc2ccccc2o1,3.16 µM (active),
COc1ccc(C2=NN(C(=O)CSc3nnnn3C)C(c3ccco3)C2)cc1 (stereo not drawn),inactive,
COc1ccc(/C=N/NC(=O)c2cccc(C(F)(F)F)c2)cc1,inactive,
CCN1CC(CN(C)Cc2nc(-c3ccc(Cl)cc3)no2)CC1=O (stereo not drawn),11.2 µM (active),
CCCCCCCCn1c2c(c(=N)c3c1CCC3)CCCC2,3.98 µM (active),
CN(C)CC(O)COc1ccc(C(C)(C)c2ccc(OCC(O)CN(C)C)cc2)cc1 (stereo not drawn),10 µM (active),
CCOC(=O)C1CCN(C(=O)c2cccc(S(=O)(=O)N(CC)c3ccccc3)c2)CC1,inactive,
COc1cccc2oc(CCc3ccccc3)cc(=O)c12,inactive,
O=C1N[C@@H](Cc2ccccc2)C(=O)N2[C@@H]3N(S(=O)(=O)c4ccc(F)cc4)c4ccccc4[C@]3(Br)C[C@@H]12,inactive,
COc1cc(C)ccc1OCC(=O)OCC(=O)c1ccc[nH]1,inactive,
Cc1ccc(NC(=O)c2csc3c2CCCC3)cc1,inactive,
COC(=O)CCCCCN1C(=O)NC(c2ccc(-c3ccccc3)cc2)C(C(=O)OCc2ccccc2)=C1C (stereo not drawn),,4.51% [at 8.37 µM]
CN(Cc1cccnc1)C(=O)c1cc(COc2ccc3ncccc3c2)on1,3.98 µM (active),
COc1ccccc1N(CC(=O)Nc1ccc(C)cc1Cl)S(=O)(=O)c1cccs1,inactive,
Cc1ccc(Oc2cnn(-c3ccccc3)c(=O)c2Br)cc1,inactive,
COc1ccc(C(=O)OCC(=O)Nc2ccc3[nH]c(=O)[nH]c3c2)c(OC)c1OC,inactive,
Fc1ccccc1COc1cccc2cccnc12,inactive,
COc1ccc(Cl)cc1C(=O)OCC(=O)NCc1cccs1,inactive,
O=C(Cc1ccc(Br)cc1)NCCc1ccccc1,inactive,
Cc1ccc2nc(-c3cccnc3)c(NC3CCCC3)n2c1,inactive,
CN(O)C(=S)c1ccccc1,inactive,
COc1ccc(S(=O)(=O)N2CCN(CC(=O)N3CCOCC3)CC2)cc1OC,inactive,

Compound,Potency,"activity change, negative = inhibition"
CC[C@]1(C(=O)OC)[C@H]2C(=O)N(Cc3ccccc3)C(=O)[C@H]2[C@H]2CN=C(SCc3ccc(C#N)cc3)N21,,-29.6% [at 8.37 µM]
COc1cccc(CNC(C)C(=O)Nc2ccc(S(=O)(=O)N3CCCC3)cc2)c1 (stereo not drawn),inactive,
CC1CN(C(=O)c2ccc([N+](=O)[O-])s2)CC(C)O1 (stereo not drawn),inactive,
CC1(C)CC(=O)c2ccc(O)cc2O1,inactive,
COc1ccc(OC)c(C2C3=C(N=c4s/c(=C\c5cccc(O)c5)c(=O)n42)c2ccccc2CC3)c1 (stereo not drawn),10 µM (active),
CCN(C[C@H]1N[C@@](Cc2ccccc2)(C(=O)OC)[C@H]2C(=O)N(Cc3ccccc3)C(=O)[C@@H]12)C(=O)c1ccc(C)cc1,inactive,
COc1ccc(N2CCN(C(=O)CNC(=O)c3ccc(Br)o3)CC2)cc1,inactive,
CN(CC(=O)Nc1ccc(OC(F)(F)F)cc1)C(=O)C1CCC1,inactive,
CCOC(=O)C1CCN(CC(=O)Nc2ccc(OC)c(S(=O)(=O)N3CCCCC3)c2)CC1,inactive,
CCNS(=O)(=O)c1ccc(CCC(=O)N2CCN(c3ccc(OC)cc3)CC2)cc1,inactive,
CCOC(=O)c1cnc2nc(SCc3ccccc3Cl)[nH]n2c1=O,inactive,
COc1ccc(-c2nn(C)c(=O)c3ccccc23)cc1NC(=O)COc1ccccc1,10 µM (active),
CC1CCN(c2c(NCc3ccc(C(=O)NCc4ccccc4)cc3)c(=O)c2=O)CC1,inactive,
CC(C#N)(NC(=O)CN1CCN(S(=O)(=O)c2cc(C(F)(F)F)ccc2Cl)CC1)C1CC1 (stereo not drawn),inactive,
CCOc1ccc(S(=O)(=O)N2CCN(C(=O)c3oc4ccccc4c3C)CC2)cc1,inactive,
CC(C)(C)c1ccc(SCCc2ccncc2)cc1,8.91 µM (active),
CCOC(=O)/C(=N\Nc1ccccc1[N+](=O)[O-])c1csc(Nc2ccccc2)n1,5.01 µM (active),
CC1CCN(Cc2nc(-c3ccc(Cl)cc3)no2)CC1,inactive,
CCOC(=O)[C@H]1[C@H]2COc3ccc(C)cc3[C@@H]2N2C(=O)CN(Cc3ccc(F)cc3)C(=O)[C@@]12C,inactive,
Cc1ccccc1-n1nnc2c(=O)oc3ccccc3c21,35.5 µM (active),
CCOc1ccc(N2CC(C(=O)NCCN3C(=O)S/C(=C\c4cccnc4)C3=O)CC2=O)cc1 (stereo not drawn),inactive,
O=C(NCCN1CCOCC1)c1cc(-c2cccs2)nc2ccccc12,inactive,
O=C(O)Cc1ccc(NC(=O)Nc2cccc3ccccc23)cc1,inactive,
